Source: PubChem BioAssay AID720704 (The Scripps Research Institute Molecular Screening Center, 2013)
Values joined by “and” are separate entries in the source; they are usually repeats but may differ in a detail not shown here. Equal entries are not always repeated. Screen size: about 370,000 compounds; about 660 (0.18%) were called active. For the sample, actives were picked, then their nearest neighbours and some compounds at random. A number with no mark means an inactive call. Rule as the data show it: active = inhibition above about 11%; inactive = the rest.

Molecular target: 1-phosphatidylinositol 4,5-bisphosphate phosphodiesterase beta-3 (Homo sapiens) (UniProt Q01970)
Sequence (Q01970 whole entry, looked up): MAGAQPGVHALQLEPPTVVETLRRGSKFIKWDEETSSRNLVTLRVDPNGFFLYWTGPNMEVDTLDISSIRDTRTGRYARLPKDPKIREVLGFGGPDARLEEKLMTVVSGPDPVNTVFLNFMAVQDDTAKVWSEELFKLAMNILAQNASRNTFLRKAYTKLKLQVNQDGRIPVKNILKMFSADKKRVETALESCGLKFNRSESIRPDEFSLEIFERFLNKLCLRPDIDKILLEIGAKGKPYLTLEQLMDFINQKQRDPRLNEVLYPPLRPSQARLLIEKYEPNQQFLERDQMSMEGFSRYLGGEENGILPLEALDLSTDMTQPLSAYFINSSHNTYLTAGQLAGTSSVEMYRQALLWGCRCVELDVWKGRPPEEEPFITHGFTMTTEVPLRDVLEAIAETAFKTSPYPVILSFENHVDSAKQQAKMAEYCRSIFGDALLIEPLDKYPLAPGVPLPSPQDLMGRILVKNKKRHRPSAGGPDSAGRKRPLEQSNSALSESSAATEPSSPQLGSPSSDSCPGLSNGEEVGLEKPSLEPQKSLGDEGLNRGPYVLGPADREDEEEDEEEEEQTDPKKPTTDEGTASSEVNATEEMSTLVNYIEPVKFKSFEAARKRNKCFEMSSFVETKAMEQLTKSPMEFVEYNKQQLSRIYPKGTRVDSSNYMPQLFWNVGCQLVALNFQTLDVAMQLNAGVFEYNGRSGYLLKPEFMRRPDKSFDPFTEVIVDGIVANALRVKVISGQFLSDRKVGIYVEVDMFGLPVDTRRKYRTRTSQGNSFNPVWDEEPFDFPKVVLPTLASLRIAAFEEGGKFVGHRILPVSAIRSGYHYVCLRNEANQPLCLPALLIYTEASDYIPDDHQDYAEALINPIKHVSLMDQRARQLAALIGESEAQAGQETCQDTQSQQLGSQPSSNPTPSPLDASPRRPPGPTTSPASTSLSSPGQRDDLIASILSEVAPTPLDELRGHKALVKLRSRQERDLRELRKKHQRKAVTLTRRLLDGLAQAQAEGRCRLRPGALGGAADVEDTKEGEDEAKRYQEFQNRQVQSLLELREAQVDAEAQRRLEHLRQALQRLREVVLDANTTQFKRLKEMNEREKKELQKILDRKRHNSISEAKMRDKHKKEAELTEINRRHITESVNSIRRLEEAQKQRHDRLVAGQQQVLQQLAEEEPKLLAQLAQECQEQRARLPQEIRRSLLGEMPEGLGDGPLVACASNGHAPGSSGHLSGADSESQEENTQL
Assay: human PLC-beta3 inhibitors, primary screen, biochemical, fluorescence (AID 720704);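 also: 0% = median of compound wells on plate and 100% = full blocker control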
Conditions: Purified PLC-beta3, fluorogenic substrate, at 12.2 µM, hits give high values

| Compound | inhibition |
| --- | --- |
| Cc1ccc(S(=O)(=O)N2CCC(C(=O)OCC(=O)N(C)c3ccccc3)CC2)cc1C | -0.47% |
| CCOC(=O)/C=C/CN(C(=O)OC(C)(C)C)S(=O)(=O)N1CC=CC1 | 5.79% |
| CC(=O)NC(Cc1ccc(F)c(F)c1)C(=O)NC1CCN(C(=O)c2ccc(C)cc2)CC1 (stereo not drawn) | -5.45% |
| COc1ccc(NC(=O)CCC(=O)N2CCN(S(=O)(=O)c3ccc(C)cc3)CC2)c(OC)c1 | -5.05% |
| O=C(COC(=O)c1ncc(Cl)c(Cl)c1Cl)NNC(=O)c1ccccc1 | -12.2% |
| O=C1CCC(C(=O)N2CCC(O)(c3ccccc3)CC2)CN1CCc1ccccc1 (stereo not drawn) | -8.61% |
| O=C(NCc1ccccc1Cl)C(=O)NCC1CCCN1S(=O)(=O)c1cccs1 (stereo not drawn) | -11.5% |
| CCOC(=O)c1cccc(NC(=O)CCc2nnc3ccc(N4CCOCC4)nn23)c1 | -10.3% |
| C=CCn1c(=O)n(C)c2c(=O)n(C)c(=O)n(C)c21 | 0.17% |
| CC(=O)O[C@@]1(C(C)=O)CCC2[C@H]3C=C(C)C4=CC(=O)CC[C@@]4(C)C3CC[C@]21C (stereo partly drawn) | -4.21% |
| CCN(CC(=O)Nc1ccc2c(c1)OCCO2)Cc1cc(=O)oc2cc(C)c(C)cc12 | -6.71% |
| COc1cc(OC)c(-n2cc(-c3ccc(Cl)cc3)[nH]c2=O)cc1Cl | 1.76% |
| C/C(CC(O)(/C=N/O)c1ccccc1)=N\O (stereo not drawn) | 3.84% |
| Cc1nc2ccccc2nc1CC(O)(c1ccccc1)c1ccccc1 | 11.5% (active) |
| CCC1CCCCN1C(=O)CSc1nc2c(c(=O)n(C)c(=O)n2C)n1C (stereo not drawn) | -1.77% |
| Cc1ccc(S(=O)(=O)N(CC(O)CN2CCCCC2)c2cccc([N+](=O)[O-])c2)cc1 (stereo not drawn) | -3.53% |
| COc1cc(OC)c(C(=O)N2CCCC2)cc1OC | -8.68% |
| CCCOc1cccc(C(=O)NCCCNC(=O)c2cccnc2)c1 | -4.69% |
| Cc1nnc(SCc2nc3ccccc3nc2C)s1 | 2.42% |
| O=C(c1ccc2c(c1)OCO2)N1CCNc2ccccc2C1 | 12.9% (active) |

| Compound | inhibition |
| --- | --- |
| O=C1CCN(Cc2ccccc2)CCN1[C@H](CSc1ccccc1)c1ccccc1 | -6.78% |
| COc1ccc(S(=O)(=O)N2CCC(C(=O)OCC(=O)c3ccccc3)CC2)cc1[N+](=O)[O-] | 10.8% (active) |
| CC[C@]12c3[nH]c4ccc(Cl)cc4c3CCN1C(=O)[C@@H](CC(=O)NCCCOC)C[C@@H]2C(=O)N1CCN(C(=O)C2CC2)CC1 | -4.01% |
| Cc1ccc2nc(-c3ccc(SCC(=O)Nc4cc(C)on4)nc3)[nH]c2c1 | -55.5% |
| CC(N=Cc1nc(-c2ccccc2)oc1O)c1ccccc1 (stereo not drawn) | 15.1% (active) |
| CCn1c(/C=C/Nc2ccccc2)[n+](CC)c2ccc(C(=O)OCC(F)(F)F)cc21 | 13.1% (active) |
| CCOC(=O)N1CCN(Cc2nc(Cc3cccc(C(F)(F)F)c3)no2)CC1 | -6.49% |
| CCn1cc(C(=O)NCCC(=O)NCCO)c(=O)c2cc3c(cc21)OCO3 | -11.8% |
| Cc1cc2nc(SCCN3CCOCC3)[nH]c2cc1C | 10.8% (active) |
| O=C(c1ccc(OC2CCN(C/C=C/c3ccc(F)cc3)CC2)cc1)N1CCCCC1 | -10.6% |
| C=CC[C@@H](CC(=O)N[C@@H](CO)Cc1ccccc1)C(=O)NCCOC(=O)[C@@H](CC=C)CC(=O)OC(C)(C)C | 2.47% |
| O=CN1CCN(C(=O)c2ccc3c(c2)OCO3)CC1 | -2.96% |
| CCOc1ccc(OCC)c(NC(=O)CSc2nnc(Cn3cnc4ccccc43)n2C)c1 | 12.1% (active) |
| Cn1c(SCC(=O)Nc2cccc(O)c2)nnc1-c1ccc(S(=O)(=O)N2CCOCC2)cc1 | 1.37% |
| Cc1ccc(C)c(N(CC(=O)NCc2ccco2)C(=O)CCC(=O)Nc2ccccn2)c1 | -1.21% |
| O=C(NCCSc1ncc(-c2ccccc2)[nH]1)c1ccco1 | -6.81% |
| O=C1NC2(CCCCC2)N=C1c1ccccc1 | 10% |
| C=CCN1[C@H](CC(C)C)COc2cccc(N3CCCC3)c2S1(=O)=O | -10.8% |
| Nc1cc(N2CCCCCC2)c2nonc2c1[N+](=O)[O-] | -10.7% |
| COc1ccc(C(=O)NC2CC2)cc1OC1CCN(Cc2ccc(SC)cc2)CC1 | -5.08% |

| Compound | inhibition |
| --- | --- |
| O=S1(=O)C[C@@H](N2CCN(CCO)CC2)[C@H](COCc2ccccc2)N1 | -7.43% |
| O=C(CSc1nc2ccccc2o1)N1CCN(c2ccc(Cl)cc2)CC1 | -0.03% |
| COc1ccccc1/C=N\Nc1cc(C)nc(-n2nc(C)cc2C)n1 | 11.2% (active) |
| COc1ccccc1Nc1nc(N)nc(CSC(=S)N2CCOCC2)n1 | -5.33% |
| CC(=O)C12CC(C)=C(C)CC1CC1C3CCC4=CC(=O)CCC4(C)C3CCC12C (stereo not drawn) | 16.1% (active) |
| CC1(C)CN(CCc2ccccc2)C(=O)[C@H]1CC(=O)Nc1ccc(Br)cc1 | 1.65% |
| CC(=O)O[C@]1(C(C)=O)CC[C@H]2[C@@H]3C=C(C)C4=CC(=O)CC[C@]4(C)[C@H]3CC[C@@]21C | -0.43% |
| COc1ccccc1CCNC(=O)C1CCN(c2nc(C)cc(C)n2)CC1 | 1.47% |
| Cc1ccc(/C=C/C(=O)O)cc1S(=O)(=O)N1CCC(Cc2ccccc2)CC1 | -3.09% |
| Cn1ncc2c(NNC(=O)Cc3cccc4ccccc34)ncnc21 | 1.27% |
| CC(C)C(=O)N1CCN(CCN=CC2=C(O)CC(c3ccco3)CC2=O)CC1 (stereo not drawn) | -7.32% and -15% |
| COc1ccc([N+](=O)[O-])cc1N(CC(O)Cn1nnc2ccccc21)S(=O)(=O)c1ccc(C)cc1 (stereo not drawn) | 11.5% (active) |
| Cc1ccc(C)c(NC(=O)C2CCCN2C(=O)OC(C)(C)C)c1 (stereo not drawn) | 5.04% |
| Cc1cccc(OCc2nnc(SCc3nc4cc(C(F)(F)F)ccc4c(=O)[nH]3)o2)c1 | -14.6% |
| CCN1C(=O)CS/C1=N\c1nccs1 | 0.11% |
| O=C(COC(=O)c1ccc(F)c(S(=O)(=O)N2CCOCC2)c1)NCc1ccc2c(c1)OCO2 | -5.58% |
| Cc1ccc(/C=N/NC(=O)CSc2nc3ccccc3o2)cc1 | 11.3% (active) |
| O=C(c1ccc(F)cc1)N1CCCC(C(=O)N2CCCCC2)C1 (stereo not drawn) | -6.9% |
